Data on 27 compounds can be found in the supplement of paper PMC6522484.

For test [1], the system named is DLD1. The test is described as follows: cell viability (CellTiter-Glo) relative to plate median (fraction of plate median); higher = more viable cells. The note with it: 5 µM; treatment time 24 h; reporter: 7TFP. Summed up:
(§1)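 Cells were seeded in 384-well plates; these were colorectal cancer lines stably transduced with lentiviral 7TFP or TCF4/Wnt firefly luciferase reporters. After 24 h, library compounds went in at a final 5 µM, and exposure lasted 24 h. Parallel plates were then read for firefly luciferase or CellTiterGlo luminescence, each well normalised to its plate median, with two independent replicates averaged.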
A general note: In ATP-based viability assays light output follows the ATP content of the culture.

Another test relates to HCT116. The description is as above. The note with it: 5 µM; treatment time 24 h; reporter: TCF4/Wnt. In a few lines: as §1
The subject of test [2] is SW480. The test is described as above. As to conditions: 5 µM; treatment time 24 h; reporter: 7TFP. In a few lines:
as §1

The test system of test [3] is DLD1. The test is described as follows: TCF/Wnt firefly luciferase reporter signal relative to plate median (fraction of plate median); higher = higher Wnt reporter signal. The note with it: 5 µM; treatment time 24 h; reporter: 7TFP. In a few lines:
as §1
A general note: A reporter such as luciferase makes a cellular process visible.

Test [4] deals with SW480. The test is described as above. As to conditions: 5 µM; treatment time 24 h; reporter: 7TFP. Summed up: as §1

± gives the standard deviation of the averaged measurements.

As to `C[C@H]1C[C@H]2[C@@H]3CCC4=CC(=O)C=C[C@]4(C)[C@@]3(F)[C@@H](O)C[C@]2(C)[C@@]1(O)C(=O)CO`, the cell viability in the test with DLD1 [1] is 0.973 ± 0.0099; in the test on HCT116, 1.03 ± 0.086; in the test with SW480 [2], 1.01 ± 0.016. Moreover, the results for the “TCF/Wnt firefly luciferase reporter signal” value in the test with DLD1 [3] and in the test with SW480 [4] were 0.938 ± 0.027 and 0.953 ± 0.0028, respectively.
Take `C=C(C)[C@H]1COc2cc3oc(=O)ccc3cc2O1`: the cell viability in the test with DLD1 [1] was 1.1 ± 0.17; with HCT116, 0.968 ± 0.026; with SW480 [2], 1.09 ± 0.057. Moreover, the “TCF/Wnt firefly luciferase reporter signal” value worked out at 1.06 ± 0.092 in the test with DLD1 [3] and 1.1 ± 0.042 in the test on SW480 [4].
For `CN1C(C(=O)Nc2ccccn2)=C(O)c2ccccc2S1(=O)=O`, the cell viability in the test on DLD1 [1] turned out to be 0.97 ± 0.057; in the test with HCT116, 0.975 ± 0.036; in the test on SW480 [2], 0.92 ± 0.061. Besides, the results for the “TCF/Wnt firefly luciferase reporter signal” value with DLD1 [3] and in the test with SW480 [4] were 1.1 ± 0.071 and 1.14, respectively.
The corresponding values for `CO/N=C1\CN(c2nc3c(cc2F)c(=O)c(C(=O)O)cn3C2CC2)CC1CN` (stereo not given) are 1.04 ± 0.06, 1.09 ± 0.057, 0.995 ± 0.021, 0.971 ± 0.11 and 1.06 ± 0.042.
For the compound `O=C(O)CCCC[C@@H]1CCSS1` (racemic), the cell viability is 1.06 ± 0.071 in the test on DLD1 [1], 1.01 with HCT116 and 0.986 ± 0.035 with SW480 [2]. Besides, the entries for the “TCF/Wnt firefly luciferase reporter signal” value in the test on DLD1 [3] and with SW480 [4] were 0.856 ± 0.032 and 0.96 ± 0.023, respectively.
On to `CCCC(=O)O[C@]1(C(=O)CO)CC[C@H]2[C@@H]3CCC4=CC(=O)CC[C@]4(C)[C@H]3[C@@H](O)C[C@@]21C`, for which the cell viability with DLD1 [1] worked out at 0.965 ± 0.03; in the test with HCT116, 0.958 ± 0.16; with SW480 [2], 1.02. In addition, the “TCF/Wnt firefly luciferase reporter signal” value in the test on DLD1 [3] stood at 0.895 ± 0.016; in the test with SW480 [4], 0.956 ± 0.0057.
For `C=CC[C@@H]1/C=C(\C)C[C@H](C)C[C@H](OC)[C@H]2O[C@@](O)(C(=O)C(=O)N3CCCC[C@H]3C(=O)O[C@H](/C(C)=C/[C@@H]3CC[C@@H](O)[C@H](OC)C3)[C@H](C)[C@@H](O)CC1=O)[C@H](C)C[C@@H]2OC`, the results for the cell viability with DLD1 [1], in the test with HCT116 and in the test on SW480 [2] were 1.02 ± 0.22, 1.05 ± 0.014 and 1.1 ± 0.021, respectively. Further, the “TCF/Wnt firefly luciferase reporter signal” value in the test on DLD1 [3] was 1.08 ± 0.042; with SW480 [4], 0.98 ± 0.0057.
With `CCn1cc(C(=O)O)c(=O)c2cc(F)c(N3CCNCC3)nc21`, the cell viability came out at 1.05 ± 0.064 with DLD1 [1], 0.98 ± 0.071 in the test on HCT116 and 1.05 ± 0.083 in the test with SW480 [2]. Also, the “TCF/Wnt firefly luciferase reporter signal” value is 1.065 ± 0.0071 with DLD1 [3] and 1.04 ± 0.028 in the test with SW480 [4].
The corresponding values for `O=C(/C=C/c1ccccc1)c1ccc(O)cc1O` are 1 ± 0.025, 0.984 ± 0.0071, 0.99 ± 0.028, 1.12 ± 0.071 and 1.07 ± 0.014.
For `Nc1ncnc2c1ncn2[C@H]1C[C@H](O)[C@@H](CO)O1`, the figures for the cell viability in the test on DLD1 [1], in the test with HCT116 and in the test with SW480 [2] were 1.07 ± 0.064, 1.06 ± 0.021 and 1.01 ± 0.044, respectively. For the same compound, the “TCF/Wnt firefly luciferase reporter signal” value was determined as 1.05 ± 0.014 in the test with DLD1 [3] and 1.09 ± 0.064 in the test on SW480 [4].
The corresponding values for `CC(=O)OC1CCC2(C)C3=C(CC[C@H]2C1(C)C)[C@@]1(C)CC[C@@H]([C@@H](C)CCC=C(C)C)[C@]1(C)CC3` (stereo not given in full) are 1.04 ± 0.097, 1 ± 0.064, 0.961 ± 0.0014, 1.06 ± 0.17 and 1.11 ± 0.014.
The corresponding values for `CCn1cc(C(=O)O)c(=O)c2cc(F)c(N3CCNC(C)C3)c(F)c21` (stereo not given) are 0.971 ± 0.056, 1.05 ± 0.057, 0.98 ± 0.012, 1.13 ± 0.057 and 0.997 ± 0.061.
Consider `N[C@@H](CC(=O)N1CCn2c(nnc2C(F)(F)F)C1)Cc1cc(F)c(F)cc1F`, for which the results for the cell viability with DLD1 [1], in the test with HCT116 and with SW480 [2] were 1.09 ± 0.042, 0.997 ± 0.061 and 0.963 ± 0.041, respectively. For the same compound, the “TCF/Wnt firefly luciferase reporter signal” value in the test with DLD1 [3] was 0.95 ± 0.069; with SW480 [4], 0.935 ± 0.081.
Taken in the same sequence, the figures for `CCc1nc(N)nc(N)c1-c1ccc(Cl)cc1` were 0.972 ± 0.082, 0.999 ± 0.03, 1.02 ± 0.021, 1.1 ± 0.23 and 1.1 ± 0.042.
With `CCCCS(=N)(=O)CCC(N)C(=O)O` (stereo not given), the cell viability in the test with DLD1 [1] amounted to 1.04 ± 0.021; in the test on HCT116, 0.948 ± 0.22; in the test on SW480 [2], 1.08 ± 0.014. In addition, the “TCF/Wnt firefly luciferase reporter signal” value was determined as 1.05 ± 0.028 in the test on DLD1 [3] and 1.03 ± 0.11 in the test on SW480 [4].
Taken in the same sequence, the figures for `NC[C@H]1O[C@H](O[C@H]2[C@H](O[C@@H]3O[C@H](CO)[C@@H](O)[C@H]3O)[C@@H](O)[C@H](N)C[C@@H]2N)[C@H](N)[C@@H](O)[C@@H]1O` were 0.955 ± 0.018, 0.996 ± 0.0014, 0.962 ± 0.0014, 1.04 ± 0.057 and 0.994 ± 0.023.
As for `CC(=O)OCC1=C(C(=O)O)N2C(=O)[C@@H](NC(=O)CSc3ccncc3)[C@H]2SC1`, the figures for the cell viability with DLD1 [1], with HCT116 and in the test on SW480 [2] were 1.05, 1.065 ± 0.0071 and 1.14 ± 0.14, respectively. Also, the “TCF/Wnt firefly luciferase reporter signal” value amounted to 0.985 ± 0.016 in the test with DLD1 [3] and 1.06 ± 0.057 in the test with SW480 [4].
The corresponding values for `C=C(C)[C@@H]1CC[C@]2(C(=O)O)CC[C@]3(C)[C@H](CC[C@@H]4[C@@]5(C)CC[C@H](O)C(C)(C)[C@@H]5CC[C@]43C)[C@@H]12` are 1.03 ± 0.021, 1.09, 1.005 ± 0.0071, 1.055 ± 0.0071 and 1.01 ± 0.014.
The corresponding values for `CC(=O)O[C@@H]1c2c(ccc3ccc(=O)oc23)OC(C)(C)[C@@H]1OC(=O)CC(C)C` are 0.979 ± 0.044, 1.02 ± 0.029, 0.931 ± 0.059, 0.875 ± 0.066 and 0.959 ± 0.054.
Taken in the same sequence, the figures for `COc1cc(OC)c(C(C)=O)c(O)c1C` were 0.992 ± 0.026, 0.977 ± 0.1, 1.045 ± 0.0071, 0.94 ± 0.11 and 0.885 ± 0.016.
As to `C=CCCCCCCCCCCCC(O)CC(O)COC(C)=O` (stereo not given), the results for the cell viability in the test on DLD1 [1], in the test with HCT116 and in the test on SW480 [2] were 0.995 ± 0.0071, 0.9555 ± 0.0064 and 1.005 ± 0.0071, respectively. The “TCF/Wnt firefly luciferase reporter signal” value worked out at 0.866 ± 0.1 with DLD1 [3] and 0.962 ± 0.021 in the test on SW480 [4].
Turning to `CN(C)[C@@H]1C(O)=C(C(N)=O)C(=O)[C@@]2(O)C(O)=C3C(=O)c4c(O)ccc(Cl)c4[C@@H](O)[C@H]3C[C@@H]12`, the cell viability in the test on DLD1 [1] amounted to 0.943 ± 0.025; with HCT116, 0.96 ± 0.071; with SW480 [2], 0.959 ± 0.0085. In addition, the results for the “TCF/Wnt firefly luciferase reporter signal” value in the test with DLD1 [3] and in the test with SW480 [4] were 0.924 ± 0.067 and 0.983 ± 0.039, respectively.
The corresponding values for `CC[C@H]1OC(=O)[C@H](C)[C@@H](O[C@H]2C[C@@](C)(OC)[C@@H](O)[C@H](C)O2)[C@H](C)[C@@H](O[C@@H]2O[C@H](C)C[C@H](N(C)C)[C@H]2O)[C@](C)(OC)C[C@@H](C)C(=O)[C@H](C)[C@@H](O)[C@]1(C)O` are 0.858 ± 0.099, 0.931 ± 0.0071, 1.05 ± 0.042, 0.996 ± 0.021 and 1.125 ± 0.0071.
For the compound `N=C(N)NCCN1CCCCCCC1`, the cell viability with DLD1 [1] worked out at 1.03 ± 0.035; in the test on HCT116 it was 1.04 ± 0.11; in the test on SW480 [2], 1.04 ± 0.05. The “TCF/Wnt firefly luciferase reporter signal” value in the test on DLD1 [3] came out at 0.983 ± 0.081; in the test on SW480 [4], 1.115 ± 0.0071.
The corresponding values for `C#C[C@]1(O)CC[C@H]2[C@@H]3CCC4=CC(=O)CC[C@@H]4[C@H]3CC[C@@]21C` are 1.15 ± 0.085, 0.9935 ± 0.0092, 1.04 ± 0.064, 0.847 ± 0.27 and 0.931 ± 0.03.
Taken in the same sequence, the figures for `O=c1cc(-c2ccc(O)cc2)oc2cc(O[C@@H]3O[C@H](CO)[C@@H](O)[C@H](O)[C@H]3O[C@@H]3OC[C@](O)(CO)[C@H]3O)cc(O)c12` were 0.959 ± 0.052, 1.04 ± 0.057, 1 ± 0.021, 1.045 ± 0.0071 and 1.04 ± 0.057.
As to `CC1(C)CC[C@]2(C(=O)O)CC[C@]3(C)C(=CCC4[C@@]5(C)CC[C@@H](O)C(C)(C)C5CC[C@]43C)C2C1` (stereo not given in full), the figures for the cell viability with DLD1 [1], in the test with HCT116 and in the test on SW480 [2] were 0.967 ± 0.032, 1.11 ± 0.092 and 1.08 ± 0.014, respectively. Also, the “TCF/Wnt firefly luciferase reporter signal” value is 0.955 ± 0.093 in the test with DLD1 [3] and 0.9805 ± 0.005 in the test with SW480 [4].
